The source of these data is PubChem BioAssay (NCATS).

SMILES strings stand for the structures. Several values for one entry are separate records, joined by “and”; a condition that tells them apart may be missing. Identical values can stand only once. A number with no mark means an inactive call. Results filed as inconclusive are left out. Activity calls are given as the source filed them. Unless noted, calls follow the shape of the dose curve; as a rule, active = well fitted curve in the direction sought with a large enough effect; inconclusive = small, poorly fitted or top-dose-only effect, or another doubt; inactive = no such curve, though single readings can be large; an effect the other way counts as inactive or inconclusive. Some results are limits rather than exact numbers.

Experiment [1] is described as follows: NFAT Signaling Pathway (AID 444; active = well fitted curve in either direction with a large enough effect, not every such curve was filed as active;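 also: carbachol stimulus at about its EC50 of 1 µM final; % is scaled to controls: 0 for no effect and ±100 for the full control effect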). To be noted: Jurkat NFAT-bla M1, carbachol, beta-lactamase ratio, 5 h. The method in brief:
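Jurkat cells carrying an NFAT-driven β-lactamase reporter and co-transfected muscarinic M1 receptor were treated with compound plus carbachol (1 uM final, an EC50 level) for 5 h at 37 °C. CCF4 loading followed for 1 h at RT; 460/530 nm ratio gave %activity.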

The nature of experiment [2]: Stat Signaling Pathway (AID 446; active = well fitted curve in either direction with a large enough effect, not every such curve was filed as active;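 also: ME-180 cervical cancer cells given 40 pM IL-6 alongside compound; SIE-controlled beta-lactamase reporter measured as 460/530 nm FRET emission ratio; % is scaled to controls: 0 for no effect and ±100 for the full control effect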). To be noted: ME-180 SIE beta-lactamase reporter, IL-6 stimulated, 5 h; series mostly up to 17.2 µM. The method in brief: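 ME-180 SIE-bla cells; overnight plating; cpd + IL-6 40 pM, 5 h, 37 C; LiveBLAzer 2.5 h RT; 460/530 nm emission ratio. Normalized to 300 pM IL-6 and 125 nM JAK inhibitor controls.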
For experiment [3], the target named is Glucocorticoid receptor (Homo sapiens) (UniProt P04150). The experiment in a line: GR-GFP Redistribution (AID 450;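 active = compounds whose dose series gives a full or clear partial fitted curve of increased nuclear translocation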; also: potency is read from the fitted curve at half-maximal effect). As to conditions: U2OS GR-GFP nuclear translocation, laser cytometry, 2 h.
Chain of Glucocorticoid receptor (Homo sapiens) (P04150 whole entry, looked up, the tested form may be a part): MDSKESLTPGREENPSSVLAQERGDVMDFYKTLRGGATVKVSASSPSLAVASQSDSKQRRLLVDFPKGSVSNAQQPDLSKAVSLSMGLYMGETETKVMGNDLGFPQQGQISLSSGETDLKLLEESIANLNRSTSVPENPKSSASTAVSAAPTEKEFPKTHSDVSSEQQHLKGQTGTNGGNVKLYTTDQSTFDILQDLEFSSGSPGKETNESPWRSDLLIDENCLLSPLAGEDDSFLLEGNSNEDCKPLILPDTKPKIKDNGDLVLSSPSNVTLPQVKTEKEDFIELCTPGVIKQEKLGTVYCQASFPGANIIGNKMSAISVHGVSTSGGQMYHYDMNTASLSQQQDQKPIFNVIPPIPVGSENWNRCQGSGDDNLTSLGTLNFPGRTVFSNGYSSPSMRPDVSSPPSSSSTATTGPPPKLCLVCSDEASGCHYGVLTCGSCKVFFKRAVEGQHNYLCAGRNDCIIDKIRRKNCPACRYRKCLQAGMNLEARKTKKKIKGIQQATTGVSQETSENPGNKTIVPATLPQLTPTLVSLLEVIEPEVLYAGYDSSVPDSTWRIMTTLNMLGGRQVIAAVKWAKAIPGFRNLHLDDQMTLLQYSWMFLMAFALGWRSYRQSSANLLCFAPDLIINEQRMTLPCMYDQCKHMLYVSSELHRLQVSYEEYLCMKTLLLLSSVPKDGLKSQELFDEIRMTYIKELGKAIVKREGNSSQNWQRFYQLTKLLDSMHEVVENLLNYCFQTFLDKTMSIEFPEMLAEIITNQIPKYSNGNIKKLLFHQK
Experiment [4] in a line: Cell Viability - Jurkat (AID 426;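 active = dose-dependent loss of cell ATP signal giving a full or clear fitted curve, ranked by lower potency value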; also: potency is read from the fitted curve at half-maximal effect). To be noted: qHTS. The method in brief: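 qHTS, 1536-well; Jurkat E6-1, 5000 cells/well, complete medium; cpd 40 hr, 37 °C; CellTiter-Glo 20 min RT; luminescence. AC50 by Hill fit.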
Experiment [5] can be described thus: Cell Viability - MRC5 (AID 434; calls by dose curve;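 also: potency is read from the fitted curve at half-maximal effect; potency reflects cytotoxicity seen as loss of intracellular ATP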). To be noted: MRC5 lung fibroblast viability, qHTS. The method in brief: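 MRC5 normal human lung fibroblasts (1500/well) were treated with compounds for 40 hr at 37 °C in complete medium, and viable cells were measured as intracellular ATP by CellTiter-Glo luminescence. AC50 came from Hill fits, normalized to DMSO and 100 uM tamoxifen.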

Experiment [6] can be described thus: Cell Viability - SK-N-SH (AID 435; calls by dose curve;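 also: potency is read from the fitted curve at half-maximal effect; compound exposure lasted 40 h at 37 °C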). To be noted: SK-N-SH neuroblastoma cell viability qHTS. A digest of the protocol: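 SK-N-SH human neuroblastoma cells (1500/well) were exposed to compounds in complete medium for 40 h at 37 °C, and intracellular ATP was then measured by CellTiter-Glo luminescence. AC50 was taken from Hill fits, normalized to DMSO and 100 uM tamoxifen.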

For experiment [7], the target named is Mitogen-activated protein kinase 10 (Mus musculus) (UniProt Q61831). The experiment in a line: JNK3 AlphaScreen Assay (AID 530; active = well fitted curve in either direction with a large enough effect, not every such curve was filed as active;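 also: kinase came from lysate of stimulated human HepG2 cells; signal reports phosphorylation of biotinylated GST-cJun 1-79 at Ser73 with 10 µM ATP; % is scaled to controls: 0 for no effect and ±100 for the full control effect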). As to conditions: JNK3 lysate, c-Jun phosphorylation; series mostly up to 57.1 µM. A digest of the protocol:
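Inhibitors reduce antibody binding to phosphorylated biotin-cJun, lowering AlphaScreen luminescence. Lysates from HepG2 cells pre-activated by IL-1beta plus TNF-alpha supplied JNK3; compounds were titrated.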

Experiment [8] can be described thus: Cell Viability - N2a (AID 540). Also: nearly all actives have a fitted effect of over 45% in size. Also: potency is read from the fitted curve at half-maximal effect.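 As to activity change, negative = cytotoxicity: plate controls were DMSO alone for no effect and tamoxifen control for full effect.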 As to conditions: N2a mouse neuroblastoma cell viability; activity change, negative = cytotoxicity: at 92.2 µM (top of the series). A digest of the protocol:
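Luminescent ATP signal (CellTiter-Glo, 20 min at room temperature) served as the viability read-out after N2a cells were treated with compounds for 40 hours at 37 °C. Concentration-response data were fitted to the Hill equation for AC50.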

The nature of experiment [9]: Cell Viability - NIH 3T3 (AID 541).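 Also: plate controls were DMSO alone for no effect and tamoxifen positive control for full effect; nearly all actives have a fitted effect of over 25% in size.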 As to conditions: NIH 3T3 cell viability, qHTS; activity change, negative = cytotoxicity: at 92.2 µM (top of the series). The method in brief:
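Luminescent ATP signal (CellTiter-Glo) served as the viability read-out after NIH 3T3 cells were exposed to compounds over a concentration range for 40 hr at 37 °C. Hill-equation modelling of concentration-response data gave AC50.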

Experiment [10] is described as follows: Cell Viability - HUV-EC-C (AID 542). Also: nearly all actives have a fitted effect of over 35% in size. Also: potency is read from the fitted curve at half-maximal effect. As to activity change, negative = cytotoxicity: % is scaled to controls: 0 for no effect and ±100 for the full control effect. To be noted: HUV-EC-C endothelial cell viability, qHTS; series mostly up to 92.2 µM. The method in brief: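 qHTS cytotoxicity: HUV-EC-C, 1000 cells/well, 5 hr settle, compound 40 hr 37 °C, CellTiter-Glo, luminescence. AC50 via Hill equation.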
The nature of experiment [11]: Cell Viability - H-4-II-E (AID 543). Also: nearly all actives have a fitted effect of over 35% in size. Also: potency is read from the fitted curve at half-maximal effect. As to conditions: H-4-II-E rat hepatoma viability; series mostly up to 92.2 µM. A digest of the protocol: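 Luminescent ATP signal (CellTiter-Glo) served as the viability read-out, with cytotoxicity seen as a concentration-dependent ATP drop. Cells were treated for 40 hours in complete medium. AC50 values derive from Hill-equation modelling.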

A short description of experiment [12]: Cell Viability - SH-SY5Y (AID 544). Also: nearly all actives have a fitted effect of over 55% in size. Also: potency is read from the fitted curve at half-maximal effect.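 As to viability change, negative = cytotoxic: 0% = DMSO alone and -100% = 100 µM tamoxifen.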 As to conditions: SH-SY5Y neuroblastoma cell viability; viability change, negative = cytotoxic: at 92.2 µM (top of the series). A digest of the protocol:
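Luminescent ATP read-out (CellTiter-Glo) measures loss of viable SH-SY5Y neuroblastoma cells after 40 hr compound exposure at 37 °C. AC50 values derive from standard Hill modelling of qHTS concentration-response data.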

Experiment [13] in a line: Cell Viability - Renal Proximal Tubule (AID 545). Also: nearly all actives have a fitted effect of over 40% in size. Also: potency is read from the fitted curve at half-maximal effect.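 As to activity change, negative = cytotoxicity: 0% = DMSO only and -100% = 100 µM tamoxifen.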 To be noted: renal proximal tubule cells viability, primary cells of rat origin; activity change, negative = cytotoxicity: at 91.7 µM (top of the series). A digest of the protocol: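 Primary rat renal proximal tubule cells (1000/well) were treated with compounds for 40 hr at 37 °C in complete medium. Intracellular ATP was measured by CellTiter-Glo luminescence, and AC50 values came from Hill-equation fits of concentration-response data.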

Experiment [14] addresses Glucocorticoid receptor (Homo sapiens) (UniProt P04150). As to the kind of experiment: GR-EFC Redistribution (AID 451; calls by dose curve; also: potency is read from the fitted curve at half-maximal effect). As to conditions: CHO-K1 GR-EFC translocation, beta-gal luminescence, 2 h. The method in brief:
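CHO-K1 cells stably expressing nuclear-localized β-gal enzyme acceptor and GR fused C-terminally to the enzyme donor fragment; ligand-driven nuclear translocation restores β-gal by complementation. Compounds titrated up to 46 uM final, 2 h at 37 °C; luminescence read.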

Experiment [15] in a line: Cell Viability - BJ (AID 421; calls by dose curve;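 also: potency is read from the fitted curve at half-maximal effect; cells exposed to compound for 40 hours at 37 °C before readout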). As to conditions: BJ fibroblast viability, qHTS. A digest of the protocol:
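Luminescent ATP signal (CellTiter-Glo, 20 min at room temperature) served as the read-out of viable BJ cells after 40 hours of compound treatment. Responses were scaled between DMSO and 100 uM tamoxifen, and AC50 values were obtained by Hill modeling.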

A short description of experiment [16]: Cell Viability - Hek293 (AID 427;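 active = compounds whose dose-response curve shows a full or clear partial loss of cell viability, called from curve shape rather than a numeric limit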;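 also: potency is read from the fitted curve at half-maximal effect; cells exposed to compound for 40 hours at 37 °C before reading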). To be noted: qHTS. The method in brief:
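Luminescent ATP read-out (CellTiter-Glo, 20 min RT) after 40 hr compound exposure at 37 °C in complete medium. Signal normalized to DMSO (basal) and 100 uM tamoxifen (100% inhibition); concentration-response fitted with the standard Hill equation to give AC50.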

Experiment [17] in a line: Cell Viability - HepG2 (AID 433; calls by dose curve;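 also: potency is read from the fitted curve at half-maximal effect; potency for ATP loss meaning cytotoxicity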). To be noted: qHTS. A digest of the protocol: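 HepG2 hepatocellular carcinoma cells (1500/well) were treated with compounds for 40 h at 37 °C in complete medium; intracellular ATP was read by CellTiter-Glo luminescence. Data were normalized to DMSO and 100 uM tamoxifen, and AC50 came from Hill fits.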
A short description of experiment [18]: Cell Viability - Mesenchymal (AID 546).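 Also: cells exposed to compound for 40 hours before reading.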 Also: potency is read from the fitted curve at half-maximal effect.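 As to activity change, negative = cytotoxicity: 0% = DMSO only and -100% = 100 µM tamoxifen.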 To be noted: mesenchymal cells viability, qHTS; activity change, negative = cytotoxicity: at 91.7 µM (top of the series). A digest of the protocol: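 Normal human renal glomerulus-derived kidney mesenchymal cells, 1000 per well in complete medium, were treated with compounds for 40 hr at 37 °C. Viability was read as intracellular ATP by CellTiter-Glo luminescence; AC50 values came from Hill-equation fits of qHTS concentration-response data.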

Turning to `CC1(C)O[C@@H]2C[C@H]3[C@@H]4C[C@H](F)C5=CC(=O)C=C[C@]5(C)[C@@]4(F)[C@@H](O)C[C@]3(C)[C@]2(C(=O)CO)O1`, the activity change, negative = inhibition in experiment [1] (at 17.2 µM (top of the series)) is 22.4%. Besides, the outcome in experiment [2] was inactive. For the same compound, the Potency in experiment [3] was 0.728 nM (active).

On to `Nc1c2ccccc2nc2ccccc12`, for which the Potency was 31.9 µM (active) in experiment [4]; 38.2 µM (active) in experiment [5]; 40.5 µM (active) in experiment [6]; 15.8 µM (active) in [10]; 15.8 µM (active) in [11]; 7.94 µM (active) in experiment [12]. Moreover, the Potency in [13] was 31.6 µM (active). In addition, the compound was called inactive in experiment [7]. Further, the values for the activity change, negative = cytotoxicity in experiment [8] and in [9] were -89.3% (active) and -137% (active), respectively.

For `NCC(=O)O`, the figures for the Potency in experiment [3] and in experiment [14] were more than 46000 nM and more than 46 µM, respectively. For the same compound, in [7], the compound was called inactive.

Take `Cc1ccc(O)cc1`: the Potency in experiment [15], in [4], in experiment [16], in experiment [17], in experiment [5] and in experiment [6] was more than 92 µM throughout. In addition, the Potency result in experiment [8], in [10], in experiment [11], in [12], in [13] and in [18] was “inactive” in each case. For the same compound, in experiment [9], the activity change, negative = cytotoxicity is -11.4%.

With `CC1(C)O[C@@H]2C[C@H]3[C@@H]4CCC5=CC(=O)C=C[C@]5(C)[C@@]4(F)[C@@H](O)C[C@]3(C)[C@]2(C(=O)CO)O1`, the result in [2] was inactive. Further, the Potency in experiment [3] is 3.13 nM (active).

With `CC(=O)Nc1c(I)c(NC(C)=O)c(I)c(C(=O)O)c1I`, in experiment [1] (at 17.2 µM (top of the series)), the activity change, negative = inhibition is -7.63%. For the same compound, in experiment [2], the result was inactive. In addition, the Potency in [3] is more than 20600 nM.

As for `CCCC(=O)O[C@]1(C(=O)CCl)[C@@H](C)C[C@H]2[C@@H]3CCC4=CC(=O)C=C[C@]4(C)[C@@]3(F)C(=O)C[C@@]21C`, in [2], the compound was called inactive. The Potency in experiment [3] is < 0.0059 nM (active).

Turning to `Nc1ccc(O)cc1`, the Potency in experiment [15] was 62.8 µM (active); in experiment [4], 38.6 µM (active); in experiment [16], 47.3 µM (active); in experiment [5], 53.3 µM (active); in experiment [6] it was 43 µM (active); in experiment [8], 31.6 µM (active). For the same compound, the Potency in [10] is 31.6 µM (active); in [11], 39.8 µM (active); in experiment [12] it was 25.1 µM (active); in [13] it was 25.1 µM (active); in experiment [18] it was 31.6 µM (active). Also, in experiment [7], the outcome was inactive. The activity change, negative = cytotoxicity in experiment [9] was -133% (active).

Consider `CCCCCC(=O)O[C@]1(C(C)=O)CC[C@H]2[C@@H]3CCC4=CC(=O)CC[C@]4(C)[C@H]3CC[C@@]21C`, for which the outcome in experiment [2] was inactive. In addition, the Potency in experiment [3] was 5.27 nM (active).

Turning to `NC(N)=NCCCCN=C(N)N`, the activity change, negative = inhibition in experiment [1] (at 17.2 µM (top of the series)) is 8.46%; in [1] (at 38 µM (top of the series)) it was -22%. Besides, the result in [2] and in [7] was inactive. Also, the Potency in experiment [3] was > 46000 nM and > 20600 nM; in [14] it was > 46 µM and > 20.6 µM.

Consider `CC(C)(C)c1ccc(O)c(O)c1`, for which the Potency was more than 92 µM in experiment [15]; 49.4 µM (active) in experiment [4]; more than 92 µM in experiment [17]; more than 92 µM in [5]; 54.4 µM (active) in experiment [6]; 12.6 µM (active) in experiment [12]. For the same compound, the call in experiment [7] was inactive. The activity change, negative = cytotoxicity in experiment [9] was -146% (active); in experiment [13], -98.1% (active); in experiment [18], -100% (active).

With `O=C1NC(c2cccc([N+](=O)[O-])c2)=CCN1c1ccccc1O`, the activity change, negative = inhibition in experiment [1] (at 38 µM (top of the series)) was 4.96%. Moreover, the call in experiment [2] and in experiment [7] was inactive. The figures for the Potency in experiment [3] and in [14] were more than 46000 nM and more than 46 µM, respectively.

In the case of `C[C@]12CCC(=O)C=C1CC[C@@H]1[C@@H]2[C@@H](O)C[C@@]2(C)[C@H]1CC[C@]2(O)C(=O)COC(=O)CCC(=O)O`, in experiment [1] (at 17.2 µM (top of the series)), the activity change, negative = inhibition was 10.9%. Besides, the compound was called inactive in experiment [2]. Besides, the Potency in [3] was 44.2 nM (active) and 599 nM (active).

Consider `O=C(NO)c1ccccc1`, for which the Potency in experiment [15], in experiment [16], in experiment [17], in experiment [5] and in experiment [6] was more than 92 µM each time. Also, the call in [7] was inactive. Besides, the Potency result in experiment [8], in experiment [10], in [11], in experiment [12], in experiment [13] and in experiment [18] was “inactive” throughout.

On to `C[C@H]1C[C@@H]2[C@H]([C@@H](O)C[C@@]3(C)[C@H]2CC[C@]3(O)C(=O)CO)[C@@]2(C)C=CC(=O)C=C12`, for which the activity change, negative = inhibition in experiment [1] (at 17.2 µM (top of the series)) was 17.5%. Further, the call in experiment [2] was inactive.
